Laboratory results as given in PubChem BioAssay AID1159580 (chemical genetic matrix, 2015).
“And” between values parts separate entries of the source, which are not always exact repeats. Identical values can stand only once. Screen size: about 5,500 compounds; about 2,000 (36%) were called active. Another 18% or so got no clear call; they are omitted. No stated cut-off is given here; in the data, active means normalized growth mostly below about 0.91 (no sharp cut-off); inconclusive means no clear call, values can overlap the other calls; inactive means mostly above about 0.92. The list shows a part of the results.

Assay: chemical genetic growth profiling, strain panel (AID 1159580);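 further: tested at 20 µM; growth read once vehicle control cultures reached saturation at 30 °C; 1 = growth at the plate median or of vehicle wells; lower values mean less growth of the strain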
Conditions: S. cerevisiae deletion strains, growth OD

Measured: normalized growth

O=[N+]([O-])c1cc(O)c(O)c([N+](=O)[O-])c1
inactive: locus YAL021C, strain ccr4, hits give low values 1.01 | locus YAL026C, strain drs2, hits give low values 1.01 | locus YAL030W, strain snc1, hits give low values 1.02 | locus YAL040C, strain CLN3, hits give low values 0.986 | locus YBL061C, strain skt5, hits give low values 1.01 | locus YBR009C, strain hhf1, hits give low values 1.07 | locus YBR021W, strain FUR4, hits give low values 0.953 | locus YBR023C, strain chs3, hits give low values 1.03 | locus YBR171W, strain sec66, hits give low values 1.01 | locus YBR229C, strain ROT2, hits give low values 1.01 | locus YBR231C, strain swc5, hits give low values 0.983 | locus YBR279W, strain paf1, hits give low values 1.03 | locus YCL011C, strain gbp2, hits give low values 1.03 | locus YCL016C, strain dcc1, hits give low values 1.05 | locus YCL029C, strain bik1, hits give low values 0.984 | locus YCL061C, strain MRC1 (second series), hits give low values 0.993 | locus YCL061C, strain MRC1, hits give low values 1.03 | locus YCL069W, strain vba3, hits give low values 1.01 | locus YCR088W, strain abp1, hits give low values 1 | locus YDL005C, strain med2, hits give low values 1.02 | locus YDL035C, strain GPR1, hits give low values 1 | locus YDL040C, strain nat1, hits give low values 1.02 | locus YDL074C, strain BRE1, hits give low values 1.01 | locus YDL101C, strain DUN1, hits give low values 1.01 | locus YDL185W, strain tfp1, hits give low values 0.967 | locus YDL192W, strain arf1, hits give low values 0.988 | locus YDR001C, strain nth1, hits give low values 0.998 | locus YDR069C, strain doa4, hits give low values 0.996 | locus YDR101C, strain arx1, hits give low values 0.997 | locus YDR137W, strain rgp1, hits give low values 0.982 | locus YDR150W, strain NUM1, hits give low values 1.01 | locus YDR159W, strain sac3, hits give low values 0.957 | locus YDR162C, strain NBP2, hits give low values 0.999 | locus YDR195W, strain ref2 0.992 | locus YDR297W, strain sur2, hits give low values 1.01 | locus YDR318W, strain mcm21, hits give low values 0.987 | locus YDR334W, strain swr1, hits give low values 1.01 | locus YDR335W, strain msn5, hits give low values 1.01 | locus YDR363W, strain ESC2, hits give low values 1.06 | locus YDR388W, hits give low values 0.978 | locus YDR392W, strain spt3, hits give low values 1.08 | locus YDR502C, strain sam2, hits give low values 1 | locus YEL003W, strain gim4, hits give low values 1.02 | locus YEL037C, strain rad23, hits give low values 1.01 | locus YEL061C, strain CIN8 (second series), hits give low values 1 | locus YEL061C, strain CIN8, hits give low values 1 | locus YER002W, strain NOP16, hits give low values 0.996 | locus YER015W, strain faa2, hits give low values 1.01 | locus YER016W, strain bim1, hits give low values 0.995 | locus YER110C, hits give low values 0.99 | locus YER111C, strain swi4, hits give low values 1 | locus YER155C, strain BEM2 (second series), hits give low values 0.992 | locus YER155C, strain BEM2, hits give low values 0.993 | locus YER167W, strain BCK2, hits give low values 1.02 | locus YFR010W, strain ubp6, hits give low values 1.01 | locus YGL078C, strain dbp3, hits give low values 0.976 | locus YGL086W, strain mad1, hits give low values 1 | locus YGL167C, strain pmr1, hits give low values 1.02 | locus YGL173C, strain kem1, hits give low values 1.01 | locus YGL227W, strain vid30, hits give low values 1.01 | locus YGL240W, strain doc1, hits give low values 0.998 | locus YGL248W, strain PDE1, hits give low values 1.03 | locus YGL253W, strain hxk2, hits give low values 0.959 | locus YGR078C, strain PAC10, hits give low values 1.01 and 0.977 | locus YGR135W, strain pre9, hits give low values 0.969 | locus YGR229C, strain SMI1, hits give low values 0.983 | locus YGR252W, strain gcn5, hits give low values 0.849 | locus YHR013C, strain ard1, hits give low values 1.05 | locus YHR027C, strain rpn1, hits give low values 1.01 | locus YHR030C, strain SLT2, hits give low values 0.996 | locus YHR079C, strain IRE1 (second series), hits give low values 0.994 | locus YHR094C, strain hxt1, hits give low values 0.972 | locus YHR129C, strain ARP1, hits give low values 1 | locus YHR142W, strain chs7, hits give low values 1.01 | locus YHR200W, strain rpn10, hits give low values 0.991 | locus YIL066C, strain RNR3, hits give low values 1.01 | locus YIL073C, strain SPO22, hits give low values 0.99 | locus YIL125W, strain kgd1, hits give low values 0.972 | locus YIR030C, strain dcg1, hits give low values 0.976 | locus YJL092W, strain hpr5, hits give low values 1.02 | locus YJL095W, strain BCK1 (second series), hits give low values 1.02 | locus YJL095W, strain BCK1, hits give low values 0.987 | locus YJL115W, strain asf1, hits give low values 1.01 | locus YJL129C, strain trk1, hits give low values 1.01 | locus YJL134W, strain LCB3, hits give low values 1.01 | locus YJL154C, strain vps35, hits give low values 1.01 | locus YJL164C, strain tpk1, hits give low values 1.06 | locus YJL166W, strain qcr8, hits give low values 1.01 | locus YJL168C, strain set2, hits give low values 0.978
